In PubChem BioAssay AID651623 (National Center for Advancing Translational Sciences (NCATS), 2012):
Calls of active or inactive are those of the source.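 How the source made its calls: active means inhibition of at least 60% at 114 µM; inconclusive means inhibition from 30% up to below 60% at 114 µM; inactive means inhibition below 30% at 114 µM.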

These molecules were tested against Ubiquitin carboxyl-terminal hydrolase 8 (Homo sapiens) (UniProt P40818) (assay: Inhibitors of USP1/UAF1: SAR in USP8 diubiquitin SDS-PAGE gel assay). Details: USP8 K63 diubiquitin cleavage; series mostly up to 114 µM.
Sequence of Ubiquitin carboxyl-terminal hydrolase 8 (Homo sapiens) (P40818 whole entry, looked up): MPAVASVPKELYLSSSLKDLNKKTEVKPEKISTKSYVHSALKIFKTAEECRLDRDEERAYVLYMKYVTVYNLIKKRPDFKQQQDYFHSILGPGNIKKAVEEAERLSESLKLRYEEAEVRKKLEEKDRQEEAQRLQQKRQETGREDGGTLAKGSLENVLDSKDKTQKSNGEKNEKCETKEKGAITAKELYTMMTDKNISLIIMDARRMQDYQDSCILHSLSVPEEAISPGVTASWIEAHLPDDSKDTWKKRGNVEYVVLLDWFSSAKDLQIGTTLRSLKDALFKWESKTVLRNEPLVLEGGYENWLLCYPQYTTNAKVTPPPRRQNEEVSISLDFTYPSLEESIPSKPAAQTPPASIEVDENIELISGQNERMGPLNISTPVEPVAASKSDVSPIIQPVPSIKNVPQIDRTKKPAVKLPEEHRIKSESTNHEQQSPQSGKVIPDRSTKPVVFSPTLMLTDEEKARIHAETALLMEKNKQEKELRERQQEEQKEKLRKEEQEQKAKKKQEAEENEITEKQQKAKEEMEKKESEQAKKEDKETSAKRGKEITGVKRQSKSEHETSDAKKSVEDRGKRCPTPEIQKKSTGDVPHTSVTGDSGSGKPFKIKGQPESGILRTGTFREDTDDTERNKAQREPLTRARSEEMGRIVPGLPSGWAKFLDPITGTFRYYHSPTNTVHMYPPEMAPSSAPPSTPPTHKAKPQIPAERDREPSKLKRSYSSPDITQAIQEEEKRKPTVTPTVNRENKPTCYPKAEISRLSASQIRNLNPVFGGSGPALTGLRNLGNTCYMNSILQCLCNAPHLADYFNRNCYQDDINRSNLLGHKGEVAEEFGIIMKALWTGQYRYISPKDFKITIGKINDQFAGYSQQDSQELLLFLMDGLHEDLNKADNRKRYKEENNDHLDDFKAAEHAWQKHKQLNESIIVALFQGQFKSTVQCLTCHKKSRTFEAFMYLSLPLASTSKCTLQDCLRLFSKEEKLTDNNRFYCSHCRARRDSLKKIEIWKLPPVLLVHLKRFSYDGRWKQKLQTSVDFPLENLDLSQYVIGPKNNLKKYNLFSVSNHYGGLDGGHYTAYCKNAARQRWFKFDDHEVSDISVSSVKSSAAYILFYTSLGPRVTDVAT
Excerpt: Deubiquitinating enzymes (DUBs) are a class of enzymes that can cleave isopeptide bond formed between the C-terminal carboxylate of ubiquitin and a lysine side-chain amino group on the target protein. Among them, ubiquitin specific proteases (USPs) constitute the largest DUB family. Human USPs are emerging as promising targets for pharmacological intervention because of their connection to a number of human diseases, including prostate, colon and breast cancer (1, 2), pediatric acute lymphoblastic leukemia (3), and familial cylindromatosis (4). The advantage of inhibiting USPs lies in the potential specificity of therapeutic intervention that can lead to better efficacy and reduce nonspecific side effects. In a collaboration between the University of Delaware and the NIH Chemical Genomics Center, a high-throughput screen assay was developed to screen for USP1/UAF1 inhibitors (5). […]
The inhibition assay contains 80 nM USP8, 2 microM K63 linked diubiquitin, and inhibitors at varied concentrations (0.08 microM - 114 microM). […] The intensity of the individual diubiquitin and monoubiquitin band was quantified using Quantity One 4.3.1 (Biorad, Hercules, CA). The percentage of the conversion was determined and used to calculate the reaction rate. […]
With `Cc1cnc(-c2ccccc2C(C)C)nc1NCc1ccc(-n2ccnn2)cc1` the outcome was “inactive”.
